In article PMC7862700, “An all-to-all approach to the identification of sequence-specific readers for epigenetic DNA modifications on cytosine” one finds binding signal data, which are given here for one sequence.

Experiment in all cases: DAPPL (digital affinity profiling via proximity ligation, sequencing); 10 mM Tris-HCl pH 7.5, 50 mM NaCl, 1 mM DTT, 4% glycerol, room temperature, 30 min; GST-TFs on glutathione beads, 16-mer random dsDNA library, 0.1% formaldehyde crosslink after washing; high values mean tight binding
In one assay the target is T1, FEV (Homo sapiens, UniProt Q99581 1-238).
T1 sequence: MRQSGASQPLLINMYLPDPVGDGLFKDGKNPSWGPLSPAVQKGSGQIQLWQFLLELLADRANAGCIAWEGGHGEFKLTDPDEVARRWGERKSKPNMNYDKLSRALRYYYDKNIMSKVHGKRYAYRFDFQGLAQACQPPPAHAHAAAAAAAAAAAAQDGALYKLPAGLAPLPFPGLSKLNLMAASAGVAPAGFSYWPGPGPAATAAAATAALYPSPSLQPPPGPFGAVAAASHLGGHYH
The conditions noted are these: protein: recombinant; tags: N-terminal GST; dsDNA, one strand shown. The method in brief: (§1)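 Each value of binding signal is a hexamer's read frequency for a factor divided by the same hexamer's frequency in the tag-only sample. Barcoded, bead-captured GST fusions of human transcription factors made in yeast were pooled with that sample and incubated with 200 nmole of a random double-stranded 16-mer DNA library in Tris/NaCl/DTT/glycerol buffer at room temperature for 30 min. Washing, 0.1% formaldehyde crosslinking, proximity ligation, PCR and Illumina NextSeq500 sequencing followed.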

For a further assay, the target named is ETV5 (Homo sapiens, UniProt P41161 1-510). The conditions noted are these: protein: recombinant; tags: N-terminal GST; dsDNA, one strand shown. The method in brief:
as §1

A further assay has as its target HSF1 (Homo sapiens, UniProt Q00613 1-529). The conditions noted are these: protein: recombinant; tags: N-terminal GST; chain copies: 3; dsDNA, one strand shown. The method in brief:
as §1

A further assay has as its target T2, SPIC (Homo sapiens, UniProt Q8N5J4 1-248).
T2 sequence: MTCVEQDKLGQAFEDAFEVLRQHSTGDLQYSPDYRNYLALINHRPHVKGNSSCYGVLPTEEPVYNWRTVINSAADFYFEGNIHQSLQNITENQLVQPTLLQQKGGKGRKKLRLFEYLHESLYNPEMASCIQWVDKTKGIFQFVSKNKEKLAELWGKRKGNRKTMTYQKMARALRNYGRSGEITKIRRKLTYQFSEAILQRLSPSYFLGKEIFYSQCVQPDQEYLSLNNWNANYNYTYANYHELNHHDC
The following applies: protein: recombinant; tags: N-terminal GST; dsDNA, one strand shown. The method in brief: as §1

For another assay, the target named is ELF4 (Homo sapiens, UniProt Q99607 1-663). The conditions noted are these: protein: recombinant; tags: N-terminal GST; dsDNA, one strand shown. The method in brief: as §1
ELF4, sequence (Q99607 whole entry): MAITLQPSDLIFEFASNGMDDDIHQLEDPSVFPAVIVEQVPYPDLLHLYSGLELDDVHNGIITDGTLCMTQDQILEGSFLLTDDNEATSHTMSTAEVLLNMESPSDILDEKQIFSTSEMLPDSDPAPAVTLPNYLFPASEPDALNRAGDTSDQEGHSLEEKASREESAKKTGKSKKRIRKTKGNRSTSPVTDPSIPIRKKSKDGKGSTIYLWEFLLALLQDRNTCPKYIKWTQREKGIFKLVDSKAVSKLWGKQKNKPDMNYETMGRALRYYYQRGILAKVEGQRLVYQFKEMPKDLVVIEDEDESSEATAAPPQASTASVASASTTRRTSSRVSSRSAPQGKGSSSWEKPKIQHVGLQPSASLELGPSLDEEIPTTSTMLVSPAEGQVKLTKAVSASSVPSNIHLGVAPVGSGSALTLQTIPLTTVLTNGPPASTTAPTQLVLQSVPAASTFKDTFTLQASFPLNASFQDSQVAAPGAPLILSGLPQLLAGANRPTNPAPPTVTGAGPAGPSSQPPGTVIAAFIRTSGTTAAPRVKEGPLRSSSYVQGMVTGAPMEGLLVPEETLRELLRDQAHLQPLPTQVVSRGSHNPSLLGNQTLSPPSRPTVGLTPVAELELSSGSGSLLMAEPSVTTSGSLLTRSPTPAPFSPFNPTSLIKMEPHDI
Another assay concerns the target T3, ELK4 (Homo sapiens, UniProt P28324-2 1-405).
T3 sequence: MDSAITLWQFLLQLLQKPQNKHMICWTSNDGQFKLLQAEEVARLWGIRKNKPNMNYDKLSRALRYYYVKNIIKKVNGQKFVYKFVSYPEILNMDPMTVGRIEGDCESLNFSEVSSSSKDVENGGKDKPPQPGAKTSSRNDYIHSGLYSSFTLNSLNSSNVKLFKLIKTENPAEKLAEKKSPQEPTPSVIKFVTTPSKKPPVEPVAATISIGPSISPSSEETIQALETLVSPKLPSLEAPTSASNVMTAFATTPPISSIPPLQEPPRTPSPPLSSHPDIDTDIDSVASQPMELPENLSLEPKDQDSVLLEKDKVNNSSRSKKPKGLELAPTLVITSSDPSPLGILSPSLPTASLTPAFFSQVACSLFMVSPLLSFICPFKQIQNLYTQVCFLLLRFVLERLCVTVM
The conditions noted are these: protein: recombinant; tags: N-terminal GST; dsDNA, one strand shown. The method in brief:
as §1

A further assay deals with T4, ETV2 (Homo sapiens, UniProt O00321 1-342).
T4 sequence: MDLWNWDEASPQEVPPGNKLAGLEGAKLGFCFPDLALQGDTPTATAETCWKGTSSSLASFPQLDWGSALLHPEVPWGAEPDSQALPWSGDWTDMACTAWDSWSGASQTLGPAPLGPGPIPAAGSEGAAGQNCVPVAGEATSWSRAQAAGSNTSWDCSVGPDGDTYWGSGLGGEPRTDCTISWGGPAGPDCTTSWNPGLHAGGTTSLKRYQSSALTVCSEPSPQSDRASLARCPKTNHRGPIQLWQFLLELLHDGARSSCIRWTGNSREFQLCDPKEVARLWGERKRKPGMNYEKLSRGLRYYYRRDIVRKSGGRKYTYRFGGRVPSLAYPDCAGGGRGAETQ
The conditions noted are these: protein: recombinant; tags: N-terminal GST; dsDNA, one strand shown. The method in brief:
as §1

The next assay has as its target T5, ELF3 (Homo sapiens, UniProt P78545 1-371).
T5 sequence: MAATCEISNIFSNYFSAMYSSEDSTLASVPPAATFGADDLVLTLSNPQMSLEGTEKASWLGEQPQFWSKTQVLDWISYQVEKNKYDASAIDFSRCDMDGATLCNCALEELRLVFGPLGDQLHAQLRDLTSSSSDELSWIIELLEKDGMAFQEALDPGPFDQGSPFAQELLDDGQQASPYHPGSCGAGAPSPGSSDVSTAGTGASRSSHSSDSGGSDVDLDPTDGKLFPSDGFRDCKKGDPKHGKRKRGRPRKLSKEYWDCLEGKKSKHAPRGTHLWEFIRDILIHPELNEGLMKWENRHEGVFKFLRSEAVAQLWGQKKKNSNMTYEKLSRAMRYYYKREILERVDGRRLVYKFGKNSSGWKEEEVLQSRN
The conditions noted are these: protein: recombinant; tags: N-terminal GST; dsDNA, one strand shown. The method in brief: as §1

For another assay, the target named is CRX (Homo sapiens, UniProt O43186 1-299). The conditions noted are these: protein: recombinant; tags: N-terminal GST; dsDNA, one strand shown. The method in brief:
as §1

The next assay addresses ETV1 (Homo sapiens, UniProt P50549 1-477). The following applies: protein: recombinant; tags: N-terminal GST; dsDNA, one strand shown. The method in brief:
as §1

The target in another assay is T6, ERF (Homo sapiens, UniProt P50548 1-548).
T6 sequence: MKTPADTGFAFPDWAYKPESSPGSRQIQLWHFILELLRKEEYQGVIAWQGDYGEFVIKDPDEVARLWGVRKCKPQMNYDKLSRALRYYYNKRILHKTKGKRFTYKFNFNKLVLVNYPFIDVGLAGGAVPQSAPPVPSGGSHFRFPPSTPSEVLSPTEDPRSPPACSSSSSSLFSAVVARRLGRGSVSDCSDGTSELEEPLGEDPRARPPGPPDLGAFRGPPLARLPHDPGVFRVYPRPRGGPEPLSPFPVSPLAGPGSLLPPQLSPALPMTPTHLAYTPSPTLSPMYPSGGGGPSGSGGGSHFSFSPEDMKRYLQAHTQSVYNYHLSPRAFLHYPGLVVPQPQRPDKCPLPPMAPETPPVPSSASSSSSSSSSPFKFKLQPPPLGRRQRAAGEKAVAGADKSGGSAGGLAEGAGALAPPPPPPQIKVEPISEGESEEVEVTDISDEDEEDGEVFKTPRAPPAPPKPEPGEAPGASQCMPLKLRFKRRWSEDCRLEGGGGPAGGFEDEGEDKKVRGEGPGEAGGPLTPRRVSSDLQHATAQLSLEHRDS
The following applies: protein: recombinant; tags: N-terminal GST; dsDNA, one strand shown. The method in brief: as §1

Another assay addresses T7, ETV3L (Homo sapiens, UniProt Q6ZN32 1-361).
T7 sequence: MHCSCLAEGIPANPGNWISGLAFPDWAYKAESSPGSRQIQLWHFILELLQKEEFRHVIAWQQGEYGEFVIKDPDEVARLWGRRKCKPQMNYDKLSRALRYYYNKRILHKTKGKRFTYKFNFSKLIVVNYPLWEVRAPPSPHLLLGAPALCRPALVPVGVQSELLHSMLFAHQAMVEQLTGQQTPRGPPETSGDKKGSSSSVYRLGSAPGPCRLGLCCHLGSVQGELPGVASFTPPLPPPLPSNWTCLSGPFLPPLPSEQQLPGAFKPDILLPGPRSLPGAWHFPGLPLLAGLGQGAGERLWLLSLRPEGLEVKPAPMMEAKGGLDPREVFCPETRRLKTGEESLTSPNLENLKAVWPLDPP
The following applies: protein: recombinant; tags: N-terminal GST; dsDNA, one strand shown. The method in brief:
as §1

A further assay deals with T8, ETS2 (Homo sapiens, UniProt P15036 1-469).
T8 sequence: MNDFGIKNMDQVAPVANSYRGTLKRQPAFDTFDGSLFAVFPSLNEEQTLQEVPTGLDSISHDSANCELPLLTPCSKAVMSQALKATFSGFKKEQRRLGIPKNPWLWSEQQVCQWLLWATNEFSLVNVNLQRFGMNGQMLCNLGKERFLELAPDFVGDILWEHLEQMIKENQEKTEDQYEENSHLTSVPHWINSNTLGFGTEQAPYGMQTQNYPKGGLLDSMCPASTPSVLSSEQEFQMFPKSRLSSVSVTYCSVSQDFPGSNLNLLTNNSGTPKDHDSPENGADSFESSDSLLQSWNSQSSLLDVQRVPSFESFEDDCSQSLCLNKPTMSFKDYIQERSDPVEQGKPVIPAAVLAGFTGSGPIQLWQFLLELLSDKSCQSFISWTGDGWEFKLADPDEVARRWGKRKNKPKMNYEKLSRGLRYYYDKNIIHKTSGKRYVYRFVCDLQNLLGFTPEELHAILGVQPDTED
The following applies: protein: recombinant; tags: N-terminal GST; dsDNA, one strand shown. The method in brief:
as §1

Another assay concerns the target T9, SPDEF (Homo sapiens, UniProt O95238 1-335).
T9 sequence: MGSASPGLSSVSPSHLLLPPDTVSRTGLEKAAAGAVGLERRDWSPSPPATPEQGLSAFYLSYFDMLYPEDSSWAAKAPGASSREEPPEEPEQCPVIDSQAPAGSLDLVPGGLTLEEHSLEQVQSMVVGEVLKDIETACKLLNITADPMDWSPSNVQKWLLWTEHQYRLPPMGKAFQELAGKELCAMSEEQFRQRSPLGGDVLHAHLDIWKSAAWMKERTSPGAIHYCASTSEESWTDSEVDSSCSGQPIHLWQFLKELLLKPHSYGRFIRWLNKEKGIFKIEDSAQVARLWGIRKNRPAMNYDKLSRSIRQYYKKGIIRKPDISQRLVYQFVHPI
The following applies: protein: recombinant; tags: N-terminal GST; dsDNA, one strand shown. The method in brief: as §1

The next assay deals with T10, ETV7 (Homo sapiens, UniProt Q9Y603 1-341).
T10 sequence: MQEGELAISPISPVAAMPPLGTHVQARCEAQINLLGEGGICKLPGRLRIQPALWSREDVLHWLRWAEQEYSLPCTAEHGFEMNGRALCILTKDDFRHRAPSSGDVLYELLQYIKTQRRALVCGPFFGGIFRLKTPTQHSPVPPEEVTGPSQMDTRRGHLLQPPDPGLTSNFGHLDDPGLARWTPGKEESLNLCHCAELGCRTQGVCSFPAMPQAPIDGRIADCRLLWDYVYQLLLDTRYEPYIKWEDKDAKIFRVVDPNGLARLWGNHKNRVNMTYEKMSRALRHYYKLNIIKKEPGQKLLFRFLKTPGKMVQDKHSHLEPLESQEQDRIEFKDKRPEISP
The following applies: protein: recombinant; tags: N-terminal GST; dsDNA, one strand shown. The method in brief: as §1

The next assay addresses T11, ELF5 (Homo sapiens, UniProt Q9UKW6-2 1-255).
T11 sequence: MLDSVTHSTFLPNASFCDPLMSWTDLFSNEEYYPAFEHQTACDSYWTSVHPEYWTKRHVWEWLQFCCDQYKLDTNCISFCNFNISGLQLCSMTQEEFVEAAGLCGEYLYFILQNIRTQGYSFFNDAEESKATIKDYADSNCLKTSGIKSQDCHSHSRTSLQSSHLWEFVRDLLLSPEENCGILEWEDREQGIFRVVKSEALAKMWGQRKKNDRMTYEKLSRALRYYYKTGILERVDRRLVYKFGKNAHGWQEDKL
The conditions noted are these: protein: recombinant; tags: N-terminal GST; dsDNA, one strand shown. The method in brief: as §1

The target of the next assay is T12, ETV3 (Homo sapiens, UniProt P41162-2 1-143).
T12 sequence: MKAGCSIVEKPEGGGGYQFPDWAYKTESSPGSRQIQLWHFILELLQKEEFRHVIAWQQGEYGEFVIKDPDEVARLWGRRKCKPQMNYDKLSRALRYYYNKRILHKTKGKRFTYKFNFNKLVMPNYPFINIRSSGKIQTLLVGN
The following applies: protein: recombinant; tags: N-terminal GST; dsDNA, one strand shown. The method in brief: as §1

In a further assay the target is ETV6 (Homo sapiens, UniProt P41212 1-452). The following applies: protein: recombinant; tags: N-terminal GST; dsDNA, one strand shown. The method in brief: as §1
ETV6, sequence (P41212 whole entry): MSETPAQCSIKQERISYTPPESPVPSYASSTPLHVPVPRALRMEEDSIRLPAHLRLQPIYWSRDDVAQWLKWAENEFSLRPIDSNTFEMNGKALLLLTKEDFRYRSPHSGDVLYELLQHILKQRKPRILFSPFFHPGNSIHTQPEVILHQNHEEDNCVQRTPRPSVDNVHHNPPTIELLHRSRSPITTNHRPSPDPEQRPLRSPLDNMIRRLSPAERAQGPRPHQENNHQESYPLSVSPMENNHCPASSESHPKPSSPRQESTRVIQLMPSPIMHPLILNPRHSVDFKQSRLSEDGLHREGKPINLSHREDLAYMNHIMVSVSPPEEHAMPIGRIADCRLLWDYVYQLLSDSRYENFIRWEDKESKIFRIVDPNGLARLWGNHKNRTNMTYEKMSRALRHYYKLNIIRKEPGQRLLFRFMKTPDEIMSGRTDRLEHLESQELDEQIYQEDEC

HSF1, sequence (Q00613 whole entry): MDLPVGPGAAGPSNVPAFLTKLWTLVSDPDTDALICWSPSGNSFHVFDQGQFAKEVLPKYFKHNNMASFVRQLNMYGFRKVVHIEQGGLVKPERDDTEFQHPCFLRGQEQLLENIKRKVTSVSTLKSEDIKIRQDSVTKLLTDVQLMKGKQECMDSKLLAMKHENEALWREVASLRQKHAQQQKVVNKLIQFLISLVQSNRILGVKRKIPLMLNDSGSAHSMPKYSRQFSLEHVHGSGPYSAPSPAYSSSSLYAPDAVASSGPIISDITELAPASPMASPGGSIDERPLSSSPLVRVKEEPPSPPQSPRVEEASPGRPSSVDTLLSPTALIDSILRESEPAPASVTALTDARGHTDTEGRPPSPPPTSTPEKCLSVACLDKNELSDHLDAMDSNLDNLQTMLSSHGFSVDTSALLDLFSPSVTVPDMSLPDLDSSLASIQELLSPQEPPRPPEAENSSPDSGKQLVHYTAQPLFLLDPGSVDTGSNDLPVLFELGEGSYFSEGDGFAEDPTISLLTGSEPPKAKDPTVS
ETV5, sequence (P41161 whole entry): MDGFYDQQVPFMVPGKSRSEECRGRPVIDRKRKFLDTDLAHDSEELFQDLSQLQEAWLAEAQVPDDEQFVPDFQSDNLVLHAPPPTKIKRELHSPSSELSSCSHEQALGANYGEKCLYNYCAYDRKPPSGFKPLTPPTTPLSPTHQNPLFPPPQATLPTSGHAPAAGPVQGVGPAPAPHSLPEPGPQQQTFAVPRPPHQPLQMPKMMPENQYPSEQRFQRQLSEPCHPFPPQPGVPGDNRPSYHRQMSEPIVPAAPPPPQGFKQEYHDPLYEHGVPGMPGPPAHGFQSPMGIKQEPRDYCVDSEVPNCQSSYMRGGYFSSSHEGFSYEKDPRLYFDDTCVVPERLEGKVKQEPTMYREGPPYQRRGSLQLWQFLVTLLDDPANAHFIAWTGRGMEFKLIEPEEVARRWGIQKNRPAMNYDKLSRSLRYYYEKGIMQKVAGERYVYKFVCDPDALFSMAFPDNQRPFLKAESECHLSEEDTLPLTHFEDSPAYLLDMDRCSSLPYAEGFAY
ETV1, sequence (P50549 whole entry): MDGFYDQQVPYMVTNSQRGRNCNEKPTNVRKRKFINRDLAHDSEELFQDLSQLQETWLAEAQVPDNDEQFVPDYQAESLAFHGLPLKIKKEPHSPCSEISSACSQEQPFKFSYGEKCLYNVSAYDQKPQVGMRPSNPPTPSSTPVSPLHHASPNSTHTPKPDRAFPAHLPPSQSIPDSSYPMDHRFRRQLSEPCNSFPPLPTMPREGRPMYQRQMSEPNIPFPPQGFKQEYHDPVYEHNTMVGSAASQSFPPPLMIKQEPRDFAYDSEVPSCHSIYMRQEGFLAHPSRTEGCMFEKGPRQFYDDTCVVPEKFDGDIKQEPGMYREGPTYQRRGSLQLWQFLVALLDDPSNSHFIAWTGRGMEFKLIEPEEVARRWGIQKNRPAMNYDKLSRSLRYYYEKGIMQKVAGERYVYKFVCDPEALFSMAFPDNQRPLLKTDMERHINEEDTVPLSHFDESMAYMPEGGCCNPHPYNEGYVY
CRX, sequence (O43186 whole entry): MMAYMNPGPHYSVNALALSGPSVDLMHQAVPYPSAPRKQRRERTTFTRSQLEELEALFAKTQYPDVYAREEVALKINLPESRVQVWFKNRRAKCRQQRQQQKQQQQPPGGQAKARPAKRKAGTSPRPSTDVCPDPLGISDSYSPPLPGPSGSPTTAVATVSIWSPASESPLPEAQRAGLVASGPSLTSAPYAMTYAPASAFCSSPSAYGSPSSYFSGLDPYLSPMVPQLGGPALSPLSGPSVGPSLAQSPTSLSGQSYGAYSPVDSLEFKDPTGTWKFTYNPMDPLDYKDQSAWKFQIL

For the sequence TATTCT, the binding signal was 1.27 fold enrichment (6-mer frequency, TF over GST control) with FEV; 1.33 fold enrichment (6-mer frequency, TF over GST control) with ETV5; 2.77 fold enrichment (6-mer frequency, TF over GST control) in the assay with HSF1; 1.28 fold enrichment (6-mer frequency, TF over GST control) with SPIC; 1.38 fold enrichment (6-mer frequency, TF over GST control) with ELF4; 1.37 fold enrichment (6-mer frequency, TF over GST control) in the assay with ELK4. The binding signal in the assay with ETV2 was 1.29 fold enrichment (6-mer frequency, TF over GST control); with ELF3, 1.38 fold enrichment (6-mer frequency, TF over GST control); in the assay with CRX, 1.9 fold enrichment (6-mer frequency, TF over GST control); with ETV1, 1.4 fold enrichment (6-mer frequency, TF over GST control); with ERF, 1.22 fold enrichment (6-mer frequency, TF over GST control); with ETV3L, 1.35 fold enrichment (6-mer frequency, TF over GST control). The binding signal is 1.36 fold enrichment (6-mer frequency, TF over GST control) with ETS2; 1.34 fold enrichment (6-mer frequency, TF over GST control) with SPDEF; 1.42 fold enrichment (6-mer frequency, TF over GST control) in the assay with ETV7; 1.32 fold enrichment (6-mer frequency, TF over GST control) in the assay with ELF5; 1.31 fold enrichment (6-mer frequency, TF over GST control) in the assay with ETV3; 1.4 fold enrichment (6-mer frequency, TF over GST control) with ETV6.
